HCMV inh – qHTS Assay for inhibitors of the human cytomegalovirus (HCMV) | HFF cells, HCMV-luciferase reporter, 72 h; active compounds read low | AID 1259415, 2018 | activity change, negative = inhibition, % at 57.5 µM | hit rate 4.5% among 410,000; in the data active = activity change below about -60%; inconclusive = no clear call, values can overlap the other calls; inactive = above about -39%
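After 16 h attachment at 37C, HFF cells received test compound and HCMV-luciferase (1 PFU/cell); reporter luminescence read 72 h later, data normalized against buffer-only and known inhibitor Salinomycin.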
AmpC inh no detg – qHTS Inhibitors of AmpC Beta-Lactamase (assay without detergent); P00811; AmpC nitrocefin hydrolysis, absorbance 480 nm, 0.0001% Triton; Potency, µM (highest dose often 57.1 µM), most hits filed as inhibitors; hit rate 0.52% among 330,000; also: nearly all actives have a fitted effect of over 20% in size
Target sequence (P00811 whole entry, looked up): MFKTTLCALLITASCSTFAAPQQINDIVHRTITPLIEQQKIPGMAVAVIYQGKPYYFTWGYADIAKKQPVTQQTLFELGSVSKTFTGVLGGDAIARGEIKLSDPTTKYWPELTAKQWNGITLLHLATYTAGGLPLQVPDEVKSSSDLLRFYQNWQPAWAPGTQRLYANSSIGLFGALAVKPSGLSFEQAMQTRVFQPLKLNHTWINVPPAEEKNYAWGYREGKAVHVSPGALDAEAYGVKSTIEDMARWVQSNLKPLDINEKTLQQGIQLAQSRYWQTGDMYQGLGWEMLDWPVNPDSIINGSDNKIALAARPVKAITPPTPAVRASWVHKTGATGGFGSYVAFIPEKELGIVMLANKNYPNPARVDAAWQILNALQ
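20 mM phosphate pH 7.0 + 0.01% (detergent screen) or 0.0001% Triton X-100; 5.3 nM AmpC reagent; cpd preinc 15 min RT; nitrocefin (800 uM stock) to start; A480 q20 s × 4 min; Activity was normalised to no-enzyme and no-compound control wells.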
HCV inhibitor – qHTS Assay for Inhibitors of Hepatitis C Virus (HCV) | hit rate 3.4% among 340,000 | AID 651820, 2012 | Huh7.5.1 HCVcc-Cre infection, luciferase reporter, 44 h | Potency, µM (titrated, usually from 41.8 µM), most hits filed as inhibitors
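Antiviral activity was scored by luciferase reporter output from cells infected with HCVcc-Cre (~0.5 moi) in presence of compound, 44 h infection period, cells seeded 1,000/well 4 h prior.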
AmpC detergent – qHTS Inhibitors of AmpC Beta-Lactamase (assay with detergent) | AmpC hydrolysis of nitrocefin, absorbance 480 nm, 0.01% Triton | AID 485294, 2010 | hit rate 0.041% among 370,000 | P00811 | Potency, µM (series often up to 114 µM), hits mostly inhibitors; also: nearly all actives have a fitted effect of over 25% in size
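AmpC (5.3 nM in the dispensed reagent) in 20 mM phosphate pH 7.0 with 0.01% (detergent screen) or 0.0001% Triton X-100 was preincubated with compounds for 15 min at room temperature. Nitrocefin was then added from an 800 uM solution, and hydrolysis was followed at 480 nm.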
FMDV inh – High Throughput Screening for Foot and Mouth Disease Virus Antivirals; FMDV antiviral cell-based qHTS; AID 1159524, 2015; hit rate 1.2% among 410,000; Potency, µM (titrated, usually from 57.9 µM), usual class: inhibitors; calls by dose curve; tested in HEK293T cells; also: read-out not given here; nearly all actives have a fitted effect of over 45% in size
Each line names hits and unclear results; the compound was inactive in the other large screens; ! = not confirmed by another sample. The list is not random: actives were taken first. Their share in the collection is about 7.3%. Unless noted, calls follow the shape of the dose curve; as a rule, active = well fitted curve in the direction sought with a large enough effect; inconclusive = small, poorly fitted or top-dose-only effect, or another doubt; inactive = no such curve, though single readings can be large; an effect the other way counts as inactive or inconclusive.

Cc1ccc2c(c1)CN(CCNC(=O)c1cccc(Cn3cccn3)c1)CC(C)O2 (stereo not drawn)	none (no result: HCMV inh, AmpC inh no detg, HCV inhibitor, AmpC detergent)
NC1=NC(=Nc2cccc(S(N)(=O)=O)c2)c2ccccc21	none
O=C(Nc1cccc(F)c1)C1CCCCC1	HCV inhibitor inconclusive, AmpC detergent inconclusive
Cc1ccc(F)cc1NC(=S)NCCc1ccccc1	HCV inhibitor 10µM
COc1ccc2[nH]c(=O)c(CN(C(=O)c3cccc(Cl)c3)c3ccccc3OC)cc2c1	none (no result: AmpC inh no detg, HCV inhibitor)
CCN(c1ccccc1)S(=O)(=O)c1cc(C(=O)NCC(c2ccc(OC)cc2)N(C)C)ccc1C (stereo not drawn)	HCV inhibitor 10µM (no result: AmpC inh no detg, AmpC detergent)
Cc1ccc(S(=O)(=O)N2CCCCC2)cc1C(=O)Nc1ccc(N2CCOCC2)cc1	HCV inhibitor inconclusive
CN(C(=O)CC(=O)Nc1ccc2nc3n(c(=O)c2c1)CCCCC3)c1ccccc1F	none (no result: AmpC inh no detg, HCV inhibitor)
CCOC(=O)C1=C[C@@H](C(C)(C)C)N(S(=O)(=O)c2ccc(C)cc2)[C@H]1c1ccc(C)cc1	HCMV inh -76, FMDV inh inconclusive (no result: AmpC inh no detg, HCV inhibitor, AmpC detergent)
Cc1ccc(CNC(=O)Nc2cc(C(=O)NCc3cccc(F)c3)ccc2N2CCCC2)cc1	none (no result: AmpC inh no detg, HCV inhibitor)
N#CCCN(Cc1ccccc1)C(C(=O)NC1CCCCC1)c1cc2ccccc2o1 (stereo not drawn)	HCMV inh -60 (no result: AmpC inh no detg, HCV inhibitor, AmpC detergent)
CC1CCCN(c2ccc(C(=O)Nc3ccc4c(c3)OCO4)cc2[N+](=O)[O-])C1 (stereo not drawn)	HCMV inh inconclusive, HCV inhibitor inconclusive, FMDV inh inconclusive
O=C(Cc1ccc(-c2ccccc2)cc1)NCc1ccccc1	HCMV inh -83
CNC[C@H](CC1CCCCC1)NC[C@H](Cc1ccccc1)NCCC12CC3CC(CC(C3)C1)C2	HCMV inh -105.0, FMDV inh 31.6µM
CCCCCCc1cc2cc(C(=O)Nc3ccc(OC)cc3)c(=O)oc2cc1O	HCMV inh -61.1, HCV inhibitor inconclusive, FMDV inh inconclusive
CC(C)Cc1ccc(C2=CSC3=NCCN23)cc1	HCV inhibitor 11µM (no result: AmpC inh no detg, AmpC detergent)
Cc1cc(C(=O)Nc2cccc(C)c2C)n(-c2ccccc2)n1	HCMV inh -88.0
CN1C(=O)c2ccc(NC(=O)c3ccc(N4CCCCC4)c([N+](=O)[O-])c3)cc2C1=O	FMDV inh 17.8µM
COc1ccccc1NC(=O)CCN1CCCCC1	none (no result: AmpC inh no detg, HCV inhibitor)
COc1ccc(CNC(=O)COC(=O)CNC(=O)c2sc3ccccc3c2Cl)cc1OC	none
O=C(CNc1cccc2ccccc12)N/N=C/c1cccc(Oc2ccccc2)c1	HCMV inh -61
CCCNC(=O)c1cc2c(c(-c3cccc(-c4ccc(F)cc4)c3)n1)[C@H](CCO)N(S(=O)C(C)(C)C)C2 (stereo partly drawn)	none (no result: AmpC inh no detg, HCV inhibitor, AmpC detergent)
COc1ccc(CCNC(=O)C2(C)CCC(=O)N2CCC(C)C)cc1OC (stereo not drawn)	HCMV inh -100, AmpC detergent inconclusive
COc1ccc2c(c1)c1ncn(Cc3ccco3)c(=O)c1n2C	HCMV inh -81, HCV inhibitor 11µM
CC1CC(=O)c2c(cc3c(-c4c(O)cc(O)c5c(O)c6c(cc45)OC(C)CC6=O)c(O)cc(O)c3c2O)O1 (stereo not drawn)	HCV inhibitor 4.5µM, FMDV inh 35µM (no result: HCMV inh)
CC(=O)Nc1ccc(Nc2cc(C)nc3c(-c4ccccc4)c(C)nn23)cc1	HCV inhibitor inconclusive
Cc1c(C#N)sc(C(N)=O)c1C	HCMV inh inconclusive
COC(=O)c1ccc2nc(-c3ccc(Cl)cc3)c(Cc3ccccc3)n2c1	none (no result: AmpC inh no detg, HCV inhibitor, AmpC detergent, FMDV inh)
O=C(NCCc1cccs1)c1ccc(CS(=O)Cc2cccc(Cl)c2)o1 (stereo not drawn)	none (no result: AmpC inh no detg, HCV inhibitor, AmpC detergent)
Cc1sc2ncnc(N3CCC(C(=O)Nc4ccc(Cl)cc4Cl)CC3)c2c1C	HCV inhibitor inconclusive
Cc1ccccc1Cn1c2ccccc2c2cnn(CC(=O)NCc3cccc(Cl)c3)c(=O)c21	HCMV inh -78 (no result: AmpC inh no detg, HCV inhibitor)
COc1ccccc1-c1ccnc(-n2ncc(C(=O)NCc3ccncc3)c2C)n1	none (no result: HCMV inh, AmpC inh no detg, HCV inhibitor, AmpC detergent)
O=C(Nc1ccc(S(=O)(=O)N2CCOCC2)cc1)c1cc(-c2cc(Cl)ccc2O)n[nH]1	HCMV inh -65, HCV inhibitor 10µM, FMDV inh inconclusive

Bioassay records (PubChem)
